About 83,000 compounds went through this panel and 20% of them were active in at least one assay; those are over-represented in the sample as a whole.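 Method: cells in 96-well plates; compound added at one concentration; 48 h incubation; percent growth measured; values under 10 scored active.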 Values without a mark were called inactive. Activity calls are given as the source filed them.

Some test systems named below: NCI-H23 lung; NCI-H226 lung; NCI-H322M lung; HOP-62 NSCLC; NCI-H460 lung; HOP-92 NSCLC; NCI-H522 lung; A549/ATCC NSCLC; 786-0 renal; COLO 205 colon; DU-145 prostate; MALME-3M melanoma; MDA-MB-231 breast; RXF 393 renal; SF-268 CNS; SF-295 CNS; SF-539 CNS; UACC-257 melanoma; M14 melanoma; K-562 leukemia.
Holding throughout (experiment): NCI-60 one-dose screen, 48 h (100 = growth as untreated, 0 = no growth, -100 = all killed)
Common to all, as to details: 10 µM unless noted

For `Cc1ccc(NS(=O)(=O)c2cc(C)ccc2C)cc1`, the growth is 59.2% in the test on NCI-H23 lung; 79.1% in the test on NCI-H226 lung; 88.7% with NCI-H322M lung; 49.3% in the test on HOP-62 NSCLC; 14.4% in the test with NCI-H460 lung; 39.6% in the test on HOP-92 NSCLC. The growth in the test with NCI-H522 lung is 11.5%; in the test with A549/ATCC NSCLC, 33.5%; with 786-0 renal, 61%; in the test with COLO 205 colon, 32.8%; with DU-145 prostate it was 57.9%; in the test on MALME-3M melanoma, 54.1%. Moreover, the growth with MDA-MB-231 breast is 57.4%; with RXF 393 renal it was 47.6%; in the test on SF-268 CNS, 53.7%; in the test on SF-295 CNS it was 30.7%; in the test with SF-539 CNS, 45.4%; in the test with UACC-257 melanoma it was 73%. Besides, the growth in the test on M14 melanoma is 8.87% (active).

On to `COc1ccc(/C(C#N)=C/c2cc(OC)c(OC)c(OC)c2)cc1`, for which the growth in the test on NCI-H23 lung is 62.3%; in the test with NCI-H226 lung, 70.6%; in the test on NCI-H322M lung, 59.7%; with HOP-62 NSCLC, 46.7%; with NCI-H460 lung it was 16.9%; in the test on HOP-92 NSCLC, 31.6%. Besides, the growth is 15.8% with NCI-H522 lung; 32.5% in the test on A549/ATCC NSCLC; 51.2% with 786-0 renal; 24.3% with COLO 205 colon; 82.7% with DU-145 prostate; 19% in the test on K-562 leukemia. Also, the growth with MDA-MB-231 breast is 58.1%; in the test on RXF 393 renal it was 56.7%; in the test with SF-268 CNS it was 61.9%; in the test with SF-539 CNS, 23.1%; with UACC-257 melanoma, 52.8%; with M14 melanoma, 17.2%.

`O=S(=O)(c1ccc(OCCO)cc1)c1ccc(OCCO)cc1`: the growth in the test on NCI-H23 lung is 106%; in the test with NCI-H226 lung, 106%; with NCI-H322M lung, 91.8%; in the test with HOP-62 NSCLC, 114%; with NCI-H460 lung, 104%; with HOP-92 NSCLC it was 87.2%. Further, the growth in the test on NCI-H522 lung was 82.7%; in the test with A549/ATCC NSCLC, 101%; in the test with 786-0 renal, 112%; in the test with COLO 205 colon, 132%; with K-562 leukemia, 101%; in the test on MALME-3M melanoma it was 98.6%. Besides, the growth in the test on MDA-MB-231 breast was 112%; in the test on RXF 393 renal, 119%; with SF-268 CNS it was 122%; with SF-295 CNS, 118%; with SF-539 CNS, 110%; with UACC-257 melanoma, 85.7%. In addition, the growth with M14 melanoma is 102%.

As to `COc1cc(/C=C/c2cc(/C=C/c3ccc(O)c(OC)c3)n(C(N)=O)n2)ccc1O`, the growth with NCI-H23 lung was -4% (active); in the test on NCI-H226 lung, 11.9%; in the test on NCI-H322M lung it was -1.78% (active); with HOP-62 NSCLC it was -3.02% (active); with NCI-H460 lung it was 0.571% (active); in the test on HOP-92 NSCLC it was -42.8% (active). Also, the growth with NCI-H522 lung is -21.2% (active); with A549/ATCC NSCLC, 3.16% (active); with 786-0 renal, -45.8% (active); with COLO 205 colon, -37.7% (active); in the test with DU-145 prostate, 2.11% (active); with K-562 leukemia, -23% (active). The growth with MALME-3M melanoma is -4.94% (active); in the test with MDA-MB-231 breast, 3.7% (active); with SF-268 CNS it was -10.7% (active); with SF-295 CNS it was 4.87% (active); in the test on SF-539 CNS, -26.3% (active); in the test on UACC-257 melanoma, 0.83% (active). Also, the growth with M14 melanoma was -66.2% (active).

As to `Cc1ccc2ccccc2c1C[n+]1ccccc1`, the growth with NCI-H23 lung was 86.5%; with NCI-H226 lung it was 99.3%; with NCI-H322M lung, 109%; with HOP-62 NSCLC it was 84.8%; in the test with NCI-H460 lung, 114%; with HOP-92 NSCLC it was 79.3%. In addition, the growth was 100% with NCI-H522 lung; 99.1% in the test with A549/ATCC NSCLC; 102% with 786-0 renal; 112% in the test with COLO 205 colon; 117% with DU-145 prostate; 108% in the test with MALME-3M melanoma. Moreover, the growth in the test on MDA-MB-231 breast is 77.8%; with RXF 393 renal, 105%; in the test on SF-268 CNS, 106%; in the test with SF-295 CNS, 101%; in the test with SF-539 CNS, 105%; with UACC-257 melanoma, 113%. In the test on M14 melanoma, the growth is 111%.

Turning to `CC(=O)Nc1nc(N)nc(NC(C)=O)c1N=O`, the growth with NCI-H23 lung is 95.3%; in the test with NCI-H226 lung, 105%; in the test with NCI-H322M lung, 140%; with HOP-62 NSCLC it was 106%; in the test on NCI-H460 lung, 123%; in the test with HOP-92 NSCLC it was 108%. Also, the growth in the test with NCI-H522 lung is 101%; in the test with A549/ATCC NSCLC, 107%; in the test with 786-0 renal, 106%; with COLO 205 colon it was 116%; in the test with DU-145 prostate, 107%; in the test on K-562 leukemia it was 124%. Besides, the growth in the test on MDA-MB-231 breast is 114%; in the test with RXF 393 renal, 135%; with SF-268 CNS, 98.7%; with SF-539 CNS it was 105%; in the test on UACC-257 melanoma, 113%; in the test on M14 melanoma, 104%.

Regarding `O=[N+]([O-])c1ccc(/C=C/C2(CCl)OCCO2)cc1`, the growth in the test with NCI-H23 lung was 90.9%; with NCI-H226 lung, 101%; with NCI-H322M lung it was 152%; in the test with HOP-62 NSCLC it was 116%; in the test on NCI-H460 lung it was 117%; in the test on HOP-92 NSCLC it was 84.2%. Also, the growth with NCI-H522 lung is -15.3% (active); with A549/ATCC NSCLC, 105%; with 786-0 renal, 85.6%; in the test on COLO 205 colon, 107%; in the test with DU-145 prostate, 114%; in the test on K-562 leukemia it was 65.7%. The growth in the test with MDA-MB-231 breast was 114%; in the test on RXF 393 renal, 104%; in the test on SF-268 CNS, 115%; in the test on SF-539 CNS, 104%; in the test on UACC-257 melanoma, 93.6%; with M14 melanoma, 95.2%.

Regarding `COc1ccc(Cn2cc3c(c2-c2cc(OC)c(OC)c(OC)c2)CCc2cnoc2-3)cc1`, the growth with NCI-H23 lung is 22.8%; in the test on NCI-H226 lung, 19.8%; with NCI-H322M lung it was 35.8%; in the test with HOP-62 NSCLC, 64.2%; in the test with NCI-H460 lung it was 4.4% (active); in the test on HOP-92 NSCLC, 77.1%. The growth is 24.7% in the test on NCI-H522 lung; 25.2% in the test on A549/ATCC NSCLC; 36.3% in the test with 786-0 renal; -27.7% (active) with COLO 205 colon; 20.2% with DU-145 prostate; 14.6% in the test with K-562 leukemia. For the same molecule, the growth with MDA-MB-231 breast is 14%; with RXF 393 renal it was 17.1%; with SF-268 CNS, 40.9%; in the test on SF-295 CNS, 1.12% (active); in the test with SF-539 CNS it was 2.64% (active); with UACC-257 melanoma it was 67.6%. In the test on M14 melanoma, the growth is 7.62% (active).

For the origin of these results see PubChem BioAssay (NCI).
